Data published in PubChem BioAssay AID1671202 (University of Kansas High Throughput Screening Laboratory, 2021).
“And” between values parts separate entries of the source, which are not always exact repeats. Identical values can stand only once. Among all 190,000 compounds or so, about 6,900 (3.6%) were called active. The sample holds actives, similar compounds and a random draw of the others, so the mix is not that of the screen. Cut-off read from the data, not from the text of the source: active = inhibition above about 50%; inactive = the rest.

biological target: Huntingtin (Homo sapiens) (UniProt P42858); assay: mutant huntingtin-calmodulin interaction inhibitors – biochemical, AlphaScreen, primary screen (AID 1671202); conditions: AlphaScreen His-mHTT/GST-CaM binding, luminescence; at 15 µM, stronger effect = higher value;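 note: 0% = both proteins with DMSO and 100% = one protein alone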
Sequence (P42858 whole entry, looked up, stated change not applied): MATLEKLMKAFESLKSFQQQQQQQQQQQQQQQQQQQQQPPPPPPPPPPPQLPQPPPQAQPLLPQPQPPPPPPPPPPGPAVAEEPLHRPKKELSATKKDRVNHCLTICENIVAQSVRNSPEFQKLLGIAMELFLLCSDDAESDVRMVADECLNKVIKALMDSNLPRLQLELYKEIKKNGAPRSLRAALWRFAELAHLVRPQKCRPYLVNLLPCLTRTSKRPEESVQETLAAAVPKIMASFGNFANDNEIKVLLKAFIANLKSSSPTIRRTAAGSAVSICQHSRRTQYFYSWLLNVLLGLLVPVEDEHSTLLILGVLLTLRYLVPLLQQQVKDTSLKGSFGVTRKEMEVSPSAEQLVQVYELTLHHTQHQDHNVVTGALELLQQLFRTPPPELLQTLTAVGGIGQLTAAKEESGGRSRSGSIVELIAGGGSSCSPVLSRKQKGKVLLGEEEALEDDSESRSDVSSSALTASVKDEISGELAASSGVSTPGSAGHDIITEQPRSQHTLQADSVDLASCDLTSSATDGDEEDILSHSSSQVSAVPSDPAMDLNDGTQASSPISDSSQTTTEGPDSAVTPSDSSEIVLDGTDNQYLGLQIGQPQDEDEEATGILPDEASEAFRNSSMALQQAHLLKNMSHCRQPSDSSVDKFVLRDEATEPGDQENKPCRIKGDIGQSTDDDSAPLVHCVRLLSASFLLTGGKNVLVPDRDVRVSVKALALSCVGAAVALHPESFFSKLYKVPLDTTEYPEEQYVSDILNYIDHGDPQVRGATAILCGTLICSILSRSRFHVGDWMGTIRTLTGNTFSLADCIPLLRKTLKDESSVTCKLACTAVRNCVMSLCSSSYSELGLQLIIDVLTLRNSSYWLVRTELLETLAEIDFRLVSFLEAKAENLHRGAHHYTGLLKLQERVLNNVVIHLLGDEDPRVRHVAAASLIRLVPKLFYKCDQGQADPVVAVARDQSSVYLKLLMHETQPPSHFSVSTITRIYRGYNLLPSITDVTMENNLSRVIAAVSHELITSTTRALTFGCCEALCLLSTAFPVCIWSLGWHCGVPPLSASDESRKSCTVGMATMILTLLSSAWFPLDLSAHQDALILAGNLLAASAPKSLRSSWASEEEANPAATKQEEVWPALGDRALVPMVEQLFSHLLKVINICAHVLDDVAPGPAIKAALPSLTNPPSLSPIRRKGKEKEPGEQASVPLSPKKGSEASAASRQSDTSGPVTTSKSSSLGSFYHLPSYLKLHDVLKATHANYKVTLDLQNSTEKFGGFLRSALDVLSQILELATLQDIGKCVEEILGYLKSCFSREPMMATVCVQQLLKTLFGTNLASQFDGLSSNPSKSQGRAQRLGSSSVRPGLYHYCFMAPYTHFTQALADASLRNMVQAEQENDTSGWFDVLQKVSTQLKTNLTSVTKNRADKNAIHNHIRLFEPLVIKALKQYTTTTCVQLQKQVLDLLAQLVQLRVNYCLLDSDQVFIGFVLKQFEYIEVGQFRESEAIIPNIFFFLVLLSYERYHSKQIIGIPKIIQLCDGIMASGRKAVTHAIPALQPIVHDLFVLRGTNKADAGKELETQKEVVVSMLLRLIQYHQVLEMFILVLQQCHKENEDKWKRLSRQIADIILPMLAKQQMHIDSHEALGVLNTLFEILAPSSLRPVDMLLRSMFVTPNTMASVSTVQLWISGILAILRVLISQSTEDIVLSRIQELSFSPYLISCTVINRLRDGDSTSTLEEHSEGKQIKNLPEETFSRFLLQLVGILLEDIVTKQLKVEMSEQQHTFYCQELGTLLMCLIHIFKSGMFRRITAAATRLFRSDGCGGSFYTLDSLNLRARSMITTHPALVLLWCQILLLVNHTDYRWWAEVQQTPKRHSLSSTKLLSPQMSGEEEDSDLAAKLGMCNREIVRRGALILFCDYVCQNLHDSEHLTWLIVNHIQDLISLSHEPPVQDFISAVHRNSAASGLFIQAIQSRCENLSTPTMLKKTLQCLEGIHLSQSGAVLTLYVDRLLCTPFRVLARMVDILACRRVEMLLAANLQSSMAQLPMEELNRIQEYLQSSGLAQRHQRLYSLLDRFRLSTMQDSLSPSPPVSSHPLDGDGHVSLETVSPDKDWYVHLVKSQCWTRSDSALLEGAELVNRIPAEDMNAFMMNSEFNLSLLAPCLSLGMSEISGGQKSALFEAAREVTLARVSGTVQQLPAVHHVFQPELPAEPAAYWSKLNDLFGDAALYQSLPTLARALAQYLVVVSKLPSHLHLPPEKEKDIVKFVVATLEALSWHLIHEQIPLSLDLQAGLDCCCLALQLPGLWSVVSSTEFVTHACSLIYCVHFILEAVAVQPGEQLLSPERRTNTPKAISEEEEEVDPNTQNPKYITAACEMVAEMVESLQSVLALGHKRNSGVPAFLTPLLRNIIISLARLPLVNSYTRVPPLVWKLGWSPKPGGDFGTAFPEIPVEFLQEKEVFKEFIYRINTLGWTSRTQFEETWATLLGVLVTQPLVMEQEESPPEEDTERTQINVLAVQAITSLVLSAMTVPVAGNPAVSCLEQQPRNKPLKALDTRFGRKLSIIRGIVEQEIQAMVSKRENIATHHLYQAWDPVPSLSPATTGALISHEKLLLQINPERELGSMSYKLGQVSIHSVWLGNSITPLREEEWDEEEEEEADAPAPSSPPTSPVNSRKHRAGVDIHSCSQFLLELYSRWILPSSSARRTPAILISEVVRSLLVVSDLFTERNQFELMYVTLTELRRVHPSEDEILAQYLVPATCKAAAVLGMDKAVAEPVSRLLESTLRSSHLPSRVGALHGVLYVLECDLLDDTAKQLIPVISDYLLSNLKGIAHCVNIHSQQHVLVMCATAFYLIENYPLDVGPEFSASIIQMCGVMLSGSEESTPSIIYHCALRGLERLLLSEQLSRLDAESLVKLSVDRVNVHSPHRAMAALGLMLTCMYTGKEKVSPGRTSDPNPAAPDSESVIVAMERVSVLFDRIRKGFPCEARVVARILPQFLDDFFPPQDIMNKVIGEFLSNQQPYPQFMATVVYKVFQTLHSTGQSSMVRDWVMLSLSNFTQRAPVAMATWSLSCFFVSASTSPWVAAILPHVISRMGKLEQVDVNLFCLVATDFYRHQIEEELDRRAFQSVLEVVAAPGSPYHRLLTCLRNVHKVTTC

| Compound | inhibition |
| --- | --- |
| Cc1ccc(NC(=O)O[C@H]2CCC23CCCCC3)cc1 | -86.9% (inactive) |
| CCCCN(C)Cc1c(O)ccc2c1OC(=Cc1cc(OC)c(OC)c(OC)c1)C2=O | -3.1% (inactive) |
| O=C(/C=C/c1ccc(Cl)cc1)Nc1cc2ccccc2oc1=O | 0% (inactive) |
| CCOC(=O)N1CCN(C(=O)C2CC(c3ccc(F)cc3)=NO2)CC1 (stereo unspecified) | 100% (active) |
| O=C(Nc1cccc(Cl)c1)C1CCCN(c2nccnc2Oc2ccccc2)C1 (stereo unspecified) | -9.65% (inactive) |
| O=C(c1ccc(-c2ccsc2)nc1)N1CCOCC1 | -3.2% (inactive) |
| COc1ccc2oc(-c3ccc(NC(=O)c4cccc(Br)c4)cc3)nc2c1 | 34% (inactive) |
| CCN(c1ccc(F)cc1)S(=O)(=O)c1ccc2[nH]cc(C(=O)NCCN(C)C)c(=O)c2c1 | 3% (inactive) |
| CCCC(=O)NC(Nc1ccccc1OC)C(Cl)(Cl)Cl (stereo unspecified) | -3% (inactive) |
| N#CC1=C(N)N2CCN3C(N)=C(C#N)C1(c1ccccc1)C23c1ccccc1 (stereo unspecified) | 21% (inactive) |
| O=C(Nc1ccccc1O)c1ncn[nH]1 | 8.9% (inactive) |
| CCOc1ccccc1NC(=O)Nc1ccc2c(c1)CN(C(=O)c1ccco1)CC2 | 28.9% (inactive) |
| O=C(CSc1nccc(N2CCCCC2)n1)Nc1cc(C(F)(F)F)ccc1Cl | -12.5% (inactive) |
| O=C(NCc1ccc(Cl)cc1)C1CCN(c2nccn3nc(-c4ccccc4)cc23)CC1 | 52% (active) |
| O=C1CSC(c2ccccc2[N+](=O)[O-])N1c1ccc(Br)cc1 (stereo unspecified) | 28% (inactive) |
| Cc1nc(-n2cccc2)sc1C(=O)NCc1cc(-c2ccco2)on1 | -1.3% (inactive) |
| CC(=O)NC(Cc1c[nH]c2ccccc12)C(=O)O (stereo unspecified) | 3.4% (inactive) |
| Cc1ccc(F)cc1NC(=O)Cn1c(=O)nc(N2CCCCC2)c2ccccc21 | 12.4% (inactive) |
| Cc1cc(C)nc(Nc2nc(CC(=O)Nc3nc(-c4ccco4)cs3)cs2)n1 | 83.2% (active) |
| CN(CCc1ccccn1)C(=O)C1CCCN(c2cnn(C)c(=O)c2)C1 (stereo unspecified) | -0.11% (inactive) |
| O=S(=O)(Nc1ccc(F)cc1)c1cccnc1Nc1ccc(Cl)cc1 | -23.3% (inactive) |
| Cc1cc(OCC(=O)N2N=C(C(F)(F)F)CC2(O)C(C)(C)C)ccc1Cl (stereo unspecified) | 100% (active) |
| Cc1cccc(N2CCN(C(=O)CCC3CCCN(C(=O)Nc4ccccc4)C3)CC2)c1C (stereo unspecified) | 47% (inactive) |
| Cc1ccc(F)cc1NS(=O)(=O)c1cccc2cccnc12 | 2% (inactive) |

| Compound | inhibition |
| --- | --- |
| O=C(NCc1ccco1)N1CCC2(CC1)Nc1ccccc1-n1cccc12 | 67.5% (active) |
| COc1ccccc1C1=NN(C(=O)CN2CCC(C)CC2)C(c2ccc(C)cc2)C1 (stereo unspecified) | 12.9% (inactive) |
| CCOC(=O)C(C)Oc1ccc2c(c1)OC(=Cc1ccc(OC)cc1)C2=O (stereo unspecified) | -21.4% (inactive) |
| COc1ccc(C2=NN3C(C2)c2ccccc2OC3c2cccc([N+](=O)[O-])c2)cc1 (stereo unspecified) | 10% (inactive) |
| COc1ccc2nc(NCCn3cccn3)sc2c1 | -1.7% (inactive) |
| O=C(Cc1ccccc1)Nc1ccc(C(=O)Nc2ccc(Cl)cc2Cl)cc1 | -3.3% (inactive) |
| COc1ccc(-n2nc3c(c2NC(=O)c2cccc(OC)c2OC)CS(=O)C3)cc1 (stereo unspecified) | 5% (inactive) |
| O=C(Cc1ccc(F)cc1Cl)N1CCCC1c1cccc(F)c1 (stereo unspecified) | -1.36% (inactive) |
| O=C(NCc1ccccn1)C1CN(C(=O)c2ccncc2)CC12CCCCC2 (stereo unspecified) | -2.9% (inactive) |
| COc1ccc(NC(=O)c2ccc(OC)cc2)cc1 | -2% (inactive) |
| CC(C)(C)C(O)CCNC(=O)c1cccc(F)c1 (stereo unspecified) | -16.4% (inactive) |
| CCc1ccc(OCC(O)CN2CCN(c3ccc(F)cc3)CC2)cc1 (stereo unspecified) | 15.9% (inactive) |
| O=C(c1ccc(C(F)(F)F)cc1)N1CCC(=O)N([C@H](COCc2ccccc2)Cc2ccccc2)CC1 | 99.4% (active) |
| O=[N+]([O-])c1ccccc1S(=O)(=O)Nc1cccc2cccnc12 | 98.6% (active) and 99% (active) |
| COc1ccc(CC(=O)NC(c2ccccc2)c2ccccc2)cc1OC | 53.3% (active) |
| Oc1c(C(Nc2ccccn2)c2ccc(OC(F)F)cc2)ccc2cccnc12 (stereo unspecified) | 97% (active) |
| CCC(NC(=O)c1ncn[nH]1)c1ccccc1 (stereo unspecified) | 89.5% (active) |
| COc1cccc(OC)c1C(=O)Nc1sc2c(c1C(N)=O)CCCC2 | 25.3% (inactive) |
| Cc1ccc(OCCOCCN2CCOCC2)c([N+](=O)[O-])c1 | 2% (inactive) |
| CC(C)SCC(=O)Nc1nc(CC(=O)O)cs1 | 1.9% (inactive) |
| COc1cc(NS(=O)(=O)c2ccc(Nc3nc(-c4cccnc4)cs3)cc2)nc(OC)n1 | 25.8% (inactive) |
| COc1cccc(NC(=O)c2cc3cc4cc(OC)ccc4nc3s2)c1 | 7% (inactive) |
| COCc1cc(C)nc2sc(C3=NC(C)(C)Cc4ccccc43)c(N)c12 | 58% (active) |
| O=S(=O)(NCCN1CCOCC1)c1ccc(I)cc1 | -0.7% (inactive) |

| Compound | inhibition |
| --- | --- |
| CCOc1ccc(S(=O)(=O)N=C2C=C(Nc3ccc(C)cc3)C(=O)c3ccccc32)cc1 | 93% (active) |
| Nc1nc(SCC(=O)N2CCCCC2)nc2sc3c(c12)CCCC3 | 35% (inactive) |
| COc1cccc2sc(N(C)CC(=O)Nc3nc(C)cs3)nc12 | -3% (inactive) |
| Cc1ccc(C(=O)N2CCC(CCNS(=O)(=O)c3ccc(C(C)C)cc3)CC2)cc1 | 53.6% (active) |
| O=C(Cc1ccccc1F)N1CCOc2ccccc2C1 | 0.06% (inactive) |
| CCOC(=O)N1CCCN(C(=O)OCC)CC1 | -5.6% (inactive) |
| O=C1CC(c2ccccc2Cl)=Nc2ccccc2N1 | 5% (inactive) |
| CN(C)Cc1c(O)ccc2c1OC(=Cc1cccs1)C2=O | 1.1% (inactive) |
| Cn1c(/C=C/c2ccc(Cl)cc2)nc2ccccc21 | -18.9% (inactive) |
| O=C(CC1CCCCC1)N1CCC(COc2ccc(C(=O)N3CCCCC3)cc2)CC1 | -1.76% (inactive) |
| CC(C)(C)CC(=O)N1CCN(c2nc(CN3CCCCCC3)cs2)CC1 | -9.3% (inactive) |
| CN(C)CCCN1C(=O)C(=O)C(=C(O)c2ccccc2)C1c1cccc(Br)c1 (stereo unspecified) | -1.6% (inactive) |
| CC(Oc1ccccc1)C(=O)Nc1nc(-c2ccccc2)cs1 (stereo unspecified) | -30% (inactive) |
| CCOC(=O)NCCS(=O)(=O)N1CCN(c2ccc(OC)cc2)CC1 | 1.1% (inactive) |
| CCc1onc(C)c1C1CCCN1Cc1cc(Br)ccc1F (stereo unspecified) | -71.3% (inactive) |
| CC(C)C1C(=O)N(Cc2cn(CCC3OCCO3)nn2)CCS(=O)(=O)N1Cc1ccc(-c2ccccc2C(F)(F)F)cc1 (stereo unspecified) | 43.5% (inactive) |
| CN1CCc2cc(C(CNC(=O)C(=O)NCc3ccccc3Cl)N(C)C)ccc21 (stereo unspecified) | 53.3% (active) |
| COc1cccc(CN2CCN(C/C=C/c3ccccc3)CC2)c1OC | 6.9% (inactive) |
| O=C(NCc1ccc(F)cc1)C1CCN(c2nccn3nc(-c4ccc(F)cc4)cc23)CC1 | 4.41% (inactive) |
| O=[N+]([O-])c1cc(Cl)ccc1N1CCCNCC1 | -0.3% (inactive) |
| Cc1ccc(N2CC(C(=O)Nc3cc(C(F)(F)F)ccc3Cl)CC2=O)cc1C (stereo unspecified) | -1% (inactive) |
| O=C(NCc1cccs1)C1CCc2sc(C(=O)N3CCCCC3)cc2C1 (stereo unspecified) | 3.05% (inactive) |
| CSC1=C(C#N)C(c2cccs2)CC(=O)N1 (stereo unspecified) | -7.7% (inactive) |
| O=C(c1ccccc1)N1CCC(CCNS(=O)(=O)c2cccc3nsnc23)CC1 | 50.2% (active) |

| Compound | inhibition |
| --- | --- |
| Cc1cccc(N2CCC(C(=O)NCc3ccccc3F)C2=O)c1C (stereo unspecified) | -0.6% (inactive) |
| COc1cc2c(cc1NC(=O)c1ccc(OC)c(OC)c1OC)oc1ccccc12 | -2.6% (inactive) |
| Cc1ccsc1C1C(C#N)=C(N)N(c2ccc(Br)cc2)C2=C1C(=O)CCC2 (stereo unspecified) | 22% (inactive) |
| CC(=O)NC(=Nc1nc(C)cc(C)n1)Nc1cccc(C)c1C | 0% (inactive) |
| COc1ccc(CNC(=O)CN(c2ccc(I)cc2)S(C)(=O)=O)cc1 | -4.2% (inactive) |
| CCn1cc(-c2ccc(C)cc2)cc1C(=O)NCc1cccnc1 | 46.7% (inactive) |
| Nc1c(C(=O)Nc2ccccc2I)sc2nc(-c3cccs3)ccc12 | -8% (inactive) |
| COCc1cc(C)nc2sc(C(=O)N(c3ccccc3)c3ccccc3)c(N)c12 | -19% (inactive) |
| CC1CCCN(C(=O)c2ccc(-c3ccsc3)nc2)C1 (stereo unspecified) | -3.7% (inactive) |
| COc1cccc(-c2noc(C3CCCN3C(=O)Nc3ccc4c(c3)OCCO4)n2)c1 (stereo unspecified) | 13.9% (inactive) |
| CCNc1nc(NCC)n2c(SCC(=O)c3ccc(C(C)(C)C)cc3)nnc2n1 | -3% (inactive) |
| Cc1ccc(C(=O)Nc2ccc(N(C)C)cc2)cc1C | 59.4% (active) |
| COc1ccc(C2CC(c3ccccc3F)=NN2C(=O)CN2CCOCC2)cc1 (stereo unspecified) | 50.5% (active) |
| CNC(=O)C[C@H]1C(=O)N(c2ccc(OC)cc2)C[C@@H]1Cc1ccccc1 | -3.3% (inactive) |
| CCCC(=O)N1CCc2c(c(C(=O)NCc3cccc(C)c3)nn2C)C1 | 35.7% (inactive) |
| c1cc(N2CCCCCC2)ncc1-c1noc(CN2CCCC2)n1 | 15.8% (inactive) |
| O=C(c1ccc(F)c(F)c1)N1CCc2[nH]cnc2C1c1ccccc1 (stereo unspecified) | 17.4% (inactive) |
| Cc1cc(C)cc(C(=O)N2CCC(COc3ccccc3C(=O)NC3CC3)CC2)c1 | 9.35% (inactive) |
| COc1ccc(-c2csc(=Nc3ccccc3)n2C)cc1 | 29% (inactive) |
| O=C(c1cnc(-c2ccccc2)nc1N1CCSCC1)N1CCCCC1 | 18.3% (inactive) |
| COc1cccc(C(=O)NCC2Cc3cc(OC)ccc3O2)c1 (stereo unspecified) | -0.8% (inactive) |
| COc1cccc(CN2CCOCC2)c1OC | -5.1% (inactive) |
| CSc1ccc(C2C=C(c3ccc(Cl)s3)Nc3ncnn32)cc1 (stereo unspecified) | 21% (inactive) |
| CCNC(=O)c1csc(-c2cccc(OC)c2)n1 | -7.8% (inactive) |
